From PubChem BioAssay AID845 (Columbia University Molecular Screening Center, 2007)
Hit rate of the full screen: of about 94,000 compounds, about 390 (0.41%) were called active. The entries come from a sample that favours actives as a whole. A number with no mark means an inactive call.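 The calls were made as follows: active = cell count reduction more than 3 SD above the screen-wide mean (cut at about 70% in these data); inactive = the rest.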

experiment: HUVEC cell count loss after compound exposure – imaging, Hoechst nuclear count, IL-1B stimulus, cytotoxicity control for IL-1B NFkB translocation project, primary screen (AID 845); settings: IL-1B stimulated, at 2 µM, stronger effect = higher value;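 also: normalized per plate to untreated control cells as the no-loss baseline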

Structure (SMILES)	cell count reduction
Clc1ccc(CSc2nnc(/C=C/c3ccccc3)o2)c(Cl)c1	-46.7%
Cc1ccc(SCC2=NNC(=O)C2)cc1	-29.7%
Cc1cccc(N(CC(=O)N2CCOCC2)S(C)(=O)=O)c1	-61.2%
COc1ccc(C)cc1S(=O)(=O)Nc1cccc(Cl)c1Cl	6.2%
COc1c(Cl)cc(C(=O)Nc2ccc(Cl)cn2)cc1Cl	-4.5%
CSc1ccc(C#N)cc1NC(=O)c1ccc(Cl)cc1	-20.7%
Cc1nc(SCC(=O)N2CCc3ccccc3C2)c2c(C)c(C)sc2n1	-25.7%
COc1cccc(/C=N\Nc2nncc(-c3ccccc3)n2)c1	13.5%
CCCC(O)(c1ccc(OC)cc1)C(CN(C)C)c1ccccc1 (configuration not stated)	-16.3%
CC(C)C(C)NC(=O)COc1ncnc2ccccc12 (configuration not stated)	-6.1%
Cc1cccn2c(=O)c(/C=C(\C#N)S(=O)(=O)c3ccc(Cl)cc3)c(N3CCC(C(N)=O)CC3)nc12	28.1%
CCOC(=O)c1c(NC(=O)CSc2nnc(C)c(=O)[nH]2)sc2c1CCC2	-24.4%
Cc1ccc(Nc2nnc(SCc3ccccc3)s2)cc1	22.5%
CC(=O)Nc1ccc(N2C(=O)C3C4CC(=O)C(c5ccccc54)C3C2=O)cc1 (configuration not stated)	-15.5%
N#Cc1c(C(F)(F)F)cc(-c2ccccc2)nc1SCC(=O)N1CCOCC1	11.3%
Cc1ccccc1OCC(=O)NCC(=O)OCC(=O)c1ccc2ccccc2c1	13%
COc1cc(/C=N/O)cc(Br)c1OCc1cccc(Cl)c1	-29.3%
Cc1oc2nc(SCC(=O)Nc3ccc(S(N)(=O)=O)cc3)nc(NC(=O)c3ccccc3)c2c1C	13.5%
CCOC(=O)c1ccc2c(c1)nc(C)n2CC	8.9%
CCN(CC)S(=O)(=O)c1ccc(N2CCOCC2)c(C(=O)O)c1	5.3%
CN(C(=O)CSc1nc(C2CC2)nc2ccccc12)c1nc(-c2ccccc2)cs1	0.9%
CC(Sc1nncn1C)C(=O)Nc1ccccc1-c1ccccc1 (configuration not stated)	35.5%
Cc1cccc(CCNS(=O)(=O)c2ccc(S(=O)(=O)NC3CCCC3)cc2)c1	-6.4%
C=C(C)C(=O)Nc1cccc(C(C)=O)c1	1.7%
Cc1cc(-c2ccccc2)n2nc(C)c(-c3ccccc3)c2n1	-18.8%

Structure (SMILES)	cell count reduction
COc1cccc(NC(=O)c2nn(C34CC5CC(CC(C5)C3)C4)cc2[N+](=O)[O-])c1	-1.4%
Cc1ccc(O/C=C2\OC(=O)c3ccccc32)cc1	-34.7%
Cc1c(C(=O)NCc2ccccc2)cnn1-c1ccccc1	-8.5%
COc1ccc2c(c1OC)C(=O)c1ccccc1C2=O	-3.8%
CNC(=S)N1N=C(c2ccccc2)CC1c1ccc(Br)cc1 (configuration not stated)	-18.6%
CC1(C)N=C(c2ccccn2)C(C)(C)N1O	10.6%
Cc1cc(C)c(OCC(=O)N/N=C/c2ccco2)c(C)c1	19.3%
Cc1ccc(-c2csc(SCC(=O)Nc3cc(C)on3)n2)cc1	8.8%
CC(C(=O)Nc1ccccc1-c1ccccc1)N1CCOCC1 (configuration not stated)	91.2% (active)
Cc1cc(Oc2ccccc2)nc(N2CCOCC2)n1	-31.8%
O=C(O)CCCCc1nc2ccccc2s1	0.3%
CCOc1ccccc1NC(=O)C1CCCN(C(=O)Nc2ccccc2)C1 (configuration not stated)	-30.5%
O=C(C(NS(=O)(=O)c1cccc2nsnc12)c1ccccc1)N1CCN(c2ccccn2)CC1 (configuration not stated)	-35.8%
CCc1c(O)nc(SCC(=O)Nc2ccccc2)n(C(C)CC)c1=O (configuration not stated)	-2.8%
CCc1cccc(C)c1N(C(=O)Cn1c(CO)nc2ccccc21)C(C)COC (configuration not stated)	-7.6%
CCOC(=O)COc1cc(OCC(=O)OCC)c2c(=O)cc(-c3ccccc3)oc2c1	7.8%
CSCCC(NC(=O)COc1ccccc1)C(=O)OCC(=O)c1cc2ccccc2o1 (configuration not stated)	-13.3%
O=C(CNS(=O)(=O)c1ccc(Br)s1)N1CCN(C(=O)c2ccco2)CC1	15.9%
Cn1c(=O)c2c(ncn2CC(COCc2ccccc2Cl)OCc2ccccc2Cl)n(C)c1=O (configuration not stated)	8.7%
COc1ccc(Oc2coc3cc(OC(=O)c4cncc(Br)c4)ccc3c2=O)cc1	17.2%
N#CC1=C(SCc2ccc(C#N)cc2)N=C(N)C(c2nc(-c3ccccc3)cs2)C12CCCCC2 (configuration not stated)	25.2%
Cc1ccc(Oc2ccc3c(c2)C(=O)N(c2cccc4cccnc24)C3=O)cc1	-63.9%
CCn1c(=O)c(=O)n(CC)c2cc(S(=O)(=O)N3CCc4ccccc43)ccc21	14.3%
O=C(Nc1cccn(Cc2c(Cl)cccc2Cl)c1=O)c1ccc(Cl)cc1	-1.3%
COc1cc(C)nc(N2CCCC(C(=O)NCC(C)C)C2)n1 (configuration not stated)	-46.9%

Structure (SMILES)	cell count reduction
COc1ccc(OC)c(C(=O)CSc2nnc(-c3cccs3)o2)c1	-23.7%
CN1CCN(S(=O)(=O)c2ccc(N3CCN(S(=O)(=O)c4cccs4)CC3)nc2)CC1	-0.9%
CC(=O)c1nn(-c2cccc(Br)c2)cc1C(=O)c1cccc2ccccc12	-1.6%
O=C(c1ccc(CN2CCOCC2)cc1)N1CCN(c2ccccc2F)CC1	2.7%
C/C=C/C(=O)Nc1nnc(C(C)C)s1	7.2%
O=c1c2ccccc2nc2n1C(CSc1ccc(F)cc1)CN2 (configuration not stated)	-9.2%
COCCCNC(=O)CN1CCN(Cc2ccccc2Cl)C1=O	-10.5%
CC(=O)C1=C(C)NC(=O)NC1c1cc(Br)ccc1OCC#N (configuration not stated)	-86.7%
O=[N+]([O-])c1ccc(Oc2ccc(F)cc2Br)c2ccncc12	5.4%
COC(=O)CNC(=O)c1ccccc1[N+](=O)[O-]	22.7%
Cc1ccccc1CSCCNC(=O)c1ccc(Cl)c(S(=O)(=O)N2CCOCC2)c1	-18.7%
CCOC(=O)c1c(NC(=O)/C=C/c2ccco2)sc(C)c1C	-43.8%
CCCc1ccc(OCC(=O)NNC(=S)NC(=O)c2ccco2)cc1	-2.4%
O=c1ccn(Cc2ccccc2Cl)cc1	-6.2%
Cc1cc([N+](=O)[O-])c(N2CCC[C@@H]2C(=O)O)c([N+](=O)[O-])c1	-39.6%
COc1ccc(-c2nnc(SCC(=O)c3ccc4c(c3)OCCO4)o2)cc1	-13.4%
COc1ccc(C(C#N)Nc2ccc(C)cc2)cc1 (configuration not stated)	-28.6%
COc1ccc(/C=C(/NC(=O)c2ccc(C)cc2)c2nc3ccccc3[nH]2)cc1OC	-9.1%
O=C1/C(=C\Nc2ccccc2)CCN1c1ncccn1	-32.2%
COC(=O)C(C)C1Sc2ccccc2NC1=O (configuration not stated)	90.9% (active)
CCOC(=O)COc1ccc(Cl)cc1C1NC(=O)NC(C)=C1C(C)=O (configuration not stated)	87.6% (active)
N#C/C(=C1/CCCN1)c1ccccn1	23%
O=C(Cc1ccccc1)Nc1c(C(=O)N2CCCCCC2)cnn1-c1ccccc1	-8.3%
O=C(CNC(=O)Cc1ccccc1)NCC(=O)OCC(=O)c1ccccc1Cl	-68.8%
O=C(NNC(=O)c1cccnc1)Nc1ccccc1	19.6%

Structure (SMILES)	cell count reduction
OC(CN1C2=NCCCN2c2ccccc21)c1ccc(Br)cc1 (configuration not stated)	8.9%
CCOc1ccc(CN2CCCN(C)CC2)cc1	-10.1%
NC(=O)CSc1oc(-c2cccs2)nc1S(=O)(=O)c1ccccc1	72.9% (active)
CCC(C(=O)NCc1ccc(OC)cc1)n1nc(C)n2c(cc3occc32)c1=O (configuration not stated)	9.6%
COc1ccc(S(=O)(=O)N2CCCC(C(=O)N3CCN(C)CC3)C2)cc1C (configuration not stated)	-33.6%
CCOCC(=O)Nc1sc2c(c1C(=O)OCC)CCCC2	92% (active)
CCOCCCNC(=O)C(NC(=O)c1ccc(=O)[nH]c1)c1ccc(Cl)cc1 (configuration not stated)	-8.1%
Cc1ccc(OCC(=O)N2CCN(C(=O)c3cccnc3)CC2)cc1	-38.8%
COCCCNC(NC(=O)c1ccc(C)cc1)C(Cl)(Cl)Cl (configuration not stated)	-35.5%
Cc1nnc(SCC(=O)NC2CCCC2)s1	22.6%
O=C(NCCN1CCN(Cc2ccccc2)CC1)c1cc2c(=O)[nH]c3ccccc3c2s1	26.5%
COc1cccc(-c2nnc(SCCOc3ccc4c(C)cc(=O)oc4c3)o2)c1	10.8%
COc1ccc(/C=N\NC(=O)c2sc(N)nc2C)cc1OC	-1.3%
COc1ccc(S(=O)(=O)Nc2ccc3c(c2)OCO3)cc1Cl	81.3% (active)
Cc1ccc(NC(=S)N/N=C2/CCCc3c(C)cc(C)cc32)cc1	-6.1%
O=C1c2ccccc2C(=O)c2c1cccc2N1CCN(CCO)CC1	-12.4%
CNS(=O)(=O)c1cnccc1N1CCN(c2cccc(C)c2)CC1	-0.7%
COc1cc(OC)nc(NC(=O)CCl)n1	-85.3%
C=C(C)c1cccc(C(C)(C)NC(=O)N2CCN(c3ncccn3)CC2)c1	22.8%
CCOC(=O)C(C)n1cnc2sc(C)c(C)c2c1=O (configuration not stated)	-9.7%
Nc1ccc(C(=O)OCC(=O)NC2CCCc3ccccc32)cc1[N+](=O)[O-] (configuration not stated)	-106%
CCN(CC)C(=O)CSc1nnc(CNc2ccc(F)cc2)n1Cc1ccco1	-17.8%
